Reference: PubChem BioAssay
Values without a mark were called inactive. Active and inactive are the calls of the source. No stated cut-off is given here; in the data, active means fold change permeability below about 0.7 or above about 1.3; inactive means in between.

Assay: modulators of brain endothelial barrier permeability, primary screen, cell-based, FITC-avidin fluorescence, HTS (AID 1963498); further: test concentration not given here
Settings: actives lie on both sides

| Structure (SMILES) | fold change permeability |
| --- | --- |
| N#Cc1c2nc3ccccc3nc2n2ccc(NC(=O)c3cccs3)cc12 | 1.2 |
| Cn1c(=O)c2[nH]c(-c3ccc(S(=O)(=O)O)cc3)nc2n(C)c1=O | 1 |
| COc1cccc(OC)c1OCCNCC1COc2ccccc2O1 (stereo not drawn) | 1.3 (active) |
| C=C1C[C@@]23CC[C@H]4[C@@](C)(CCC[C@@]4(C)C(=O)O[C@@H]4O[C@H](CO)[C@@H](O)[C@H](O)[C@H]4O)[C@@H]2CC[C@]1(O[C@@H]1O[C@H](CO)[C@@H](O)[C@H](O)[C@H]1O[C@@H]1O[C@H](CO)[C@@H](O)[C@H](O)[C@H]1O)C3 | 1.7 (active) |
| CCCN1C[C@H](CSC)C[C@@H]2c3cccc4[nH]cc(c34)C[C@H]21 | 1.1 |
| C[n+]1ccccc1CC(=O)c1ccc(Br)cc1 | 0.9 |
| CC(C)C[C@H](NC(=O)[C@@H](O)[C@H](N)Cc1ccccc1)C(=O)O | 1 |
| CCN[C@H]1CN(CCCOC)S(=O)(=O)c2sc(S(N)(=O)=O)cc21 | 1.5 (active) |
| OC1(c2ccc(Cl)cc2)CCN(Cc2c[nH]c3ccccc23)CC1 | 1.4 (active) |
| Nc1ncnc2c1c(-c1cccc(OCc3ccccc3)c1)cn2C1CC(CN2CCC2)C1 (stereo not drawn) | 1.1 |
| NCCOc1cc(C(=O)Nc2cc(OCCN)c3ccccc3n2)nc(C(=O)Nc2cc(OCCN)c3ccccc3n2)c1 | 0.9 |
| O=C(O)c1ccccc1Nc1ccccc1 | 1 |
| O=C(C(c1ccccc1)c1ccccc1)N1CCN(CC(O)COc2cccc3ncccc23)CC1 (stereo not drawn) | 0.8 |
